# Assay outcomes deposited in PubChem by several laboratories.
# GalR3 antagonist: antagonists of human GalR3; HEK293 GalR3-CNG cAMP membrane potential fluorescence; galR3 body fused to GalR1 C-terminus; actives 0.44% (n = 360,000); inhibition, % at 3 µM;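 active = inhibition above the screen-wide average plus 3 SD, cut at about 13% in these data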;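 note: forskolin and galanin both at EC90 stimulate the cells; cAMP rise reported by CNG channel membrane potential dye signal; 0% = forskolin plus galanin with DMSO and 100% = forskolin alone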
# Target sequence (O60755 1-299 limits assumed): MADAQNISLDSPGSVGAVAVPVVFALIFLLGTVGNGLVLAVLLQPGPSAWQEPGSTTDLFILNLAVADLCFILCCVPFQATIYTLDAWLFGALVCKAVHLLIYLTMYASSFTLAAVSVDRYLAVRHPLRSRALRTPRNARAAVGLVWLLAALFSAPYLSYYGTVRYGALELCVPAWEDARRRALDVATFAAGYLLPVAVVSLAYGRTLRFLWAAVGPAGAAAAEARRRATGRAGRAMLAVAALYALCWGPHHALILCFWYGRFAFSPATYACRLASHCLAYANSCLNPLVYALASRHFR
# H9c2 protect: protects H9c2 cardiomyocytes from peroxide injury; H2O2 injury protection, ATPLite, 2 h; protection from H2O2 cell death, % at 20 µM; actives 0.63% (n = 360,000); AID 588492;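 active = compounds giving at least 50% protection of heart cells from peroxide-induced death in the single-dose screen, raw or plate-pattern-corrected value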;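 note: 0% = DMSO wells with peroxide and 100% = DMSO wells without peroxide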
# FXN GAA850 act: increases GAA850 frataxin promoter reporter activity; activation, % at 6 µM; HEK293 lucGAA850 FXN promoter luciferase reporter, 24 h; percent of 10 µM SAHA response; actives 0.56% (n = 360,000); AID 540364;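 active = activation above the average of all compounds screened plus 3 SD, cutoff fixed separately per campaign, cut at about 7.5% in these data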;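 note: 0% = DMSO wells and 100% = 10 µM SAHA wells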
# SMARCA2 act: increases SMARCA2 function in MMTV reporter cells; MG213 cells, MMTV-luciferase reporter, dexamethasone, overnight; actives 1% (n = 370,000); activation, % at 9.1 µM; in the data active = activation above about 7.8%;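 note: 0% = vehicle wells and 100% = reference activator wells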
# Gli-Sufu block: antagonists of Gli-Sufu signaling | Sufu-KO-LIGHT fibroblasts, Gli luciferase reporter luminescence | inhibition, % at 5 µM | actives 0.74% (n = 340,000) | AID 588413;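 active = inhibition above about 55%, limit read from the data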;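 note: 0% = DMSO-treated cells and 100% = wells with medium but no cells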
# COUP-TFII inh: NR2F2 (human) inhibition, primary screen; actives 0.7% (n = 370,000); P24468; inhibition, % at 8.6 µM; HEK293T NGFI-A luciferase reporter, luminescence;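 active = inhibition above a per-plate cutoff, mean inhibition of test wells between control levels plus 3 SD, cut at about 38% in these data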;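 note: cells cotransfected with COUP-TFII expression vector driving the NGFI-A reporter; 0% = median of COUP-TF2 test wells and 100% = reporter-only cells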
# Target sequence (P24468 whole entry, looked up): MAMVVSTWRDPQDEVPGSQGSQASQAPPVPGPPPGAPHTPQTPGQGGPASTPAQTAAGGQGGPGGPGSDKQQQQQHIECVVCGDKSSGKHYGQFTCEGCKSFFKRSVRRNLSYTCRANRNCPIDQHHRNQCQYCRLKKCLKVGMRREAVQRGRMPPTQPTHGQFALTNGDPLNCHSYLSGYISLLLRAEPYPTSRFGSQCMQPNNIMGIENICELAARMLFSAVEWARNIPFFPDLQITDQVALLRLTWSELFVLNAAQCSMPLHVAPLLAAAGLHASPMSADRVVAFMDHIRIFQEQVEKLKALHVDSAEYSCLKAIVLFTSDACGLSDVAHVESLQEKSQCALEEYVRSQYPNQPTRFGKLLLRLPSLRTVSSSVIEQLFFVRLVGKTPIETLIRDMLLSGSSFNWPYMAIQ
# GAA30 counter: counter-screen for GAA850 frataxin promoter activators: GAA30 promoter activation. HEK293 lucGAA30 FXN promoter luciferase, 24 h; DMSO = 0%, 5 µM ipriflavone = 100%. actives 66% (n = 1,900). activation, % at 6 µM. shares compounds with FXN GAA850 act;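 active = mean activation above the mean of solvent-only control wells plus 3 SD, cut at about 22% in these data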;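 note: counterscreen of GAA850 promoter hits where activity marks nonselective or luminescence artifacts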
# FXN GAA850 conf: GAA850 FXN promoter activation confirmation; shares compounds with FXN GAA850 act; HEK293 lucGAA850 FXN promoter luciferase reporter, 24 h; 100% = activation by SAHA; activation, % at 6 µM; actives 86% (n = 1,900);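 active = mean activation above a set limit taken from the primary screen, cut at about 8% in these data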;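 note: 0% = DMSO wells and 100% = 10 µM SAHA wells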
# Active calls of the source: *; . = not tested or not shown; ! = a repeat was not active. In the library only some 3.4% were active in any assay of this set; here they are far more common.
SMILES,GalR3 antagonist,H9c2 protect,FXN GAA850 act,SMARCA2 act,Gli-Sufu block,COUP-TFII inh,GAA30 counter,FXN GAA850 conf
CCN(CC)C(=O)c1ccc2c(c1)C1C=CCC1C(C(=O)O)N2 (stereo not drawn),-7.4,5.2,0.4,-3.6,29.3,-2.4,.,.
COc1ccc(C2C3C=CC(C3)C2C(=O)O)cc1 (stereo not drawn),-4.7,0.5,1.1,-0.9,.,-13.2,.,.
C[C@H]1O[C@@H](O[C@H]2[C@@H](O)C[C@H](O[C@H]3[C@@H](O)C[C@H](O[C@H]4CC[C@@]5(C)[C@H](CC[C@@H]6[C@@H]5CC[C@]5(C)[C@@H](C7=CC(=O)OC7)CC[C@]65O)C4)O[C@@H]3C)O[C@@H]2C)C[C@H](O)[C@@H]1O,.,.,.,.,7.3,.,.,.
CN(C)[C@@H]1C(=O)C(C(N)=O)=C(O)[C@@]2(O)C(=O)C3=C(O)c4c(O)ccc(Cl)c4[C@@](C)(O)C3C[C@@H]12 (stereo partly drawn),-3.1,7.2,13.7*,1.4,14.0,-0.5,5.5,0.6
O=C(O)CCCc1ccc(N(CCCl)CCCl)cc1,4.7,-2.7,-0.2,-4.3,12.6,-0.4,.,.
COC(=O)[C@]12OC[C@]34C([C@@H](O)[C@@H]1O)[C@]1(C)CC(=O)C(O)=C(C)[C@@H]1C[C@H]3OC(=O)[C@H](O)[C@@H]24 (stereo partly drawn),-4.2,1.2,-6.2,-2.1,33.3,75.8*,.,.
O=C(NC1(C(F)(F)F)Oc2ccc(Cl)cc2O1)N1CCC2(CC1)OCCO2 (stereo not drawn),-4.1,77.9*,6.5,-4.6,33.3,-17.5,.,.
COc1ccccc1NC(=O)COC(=O)c1cn(C)c2ccccc12,-4.7,8.9,0.9,-2.9,2.8,-0.2,.,.
COc1ccc(OC(=O)N(C)C[C@@H]2OCc3ccccc3-c3c(n(C)c4ccccc34)C(=O)N([C@H](C)CO)C[C@@H]2C)cc1,-4.5,-6.7,11.7*,-4.0,.,-0.5,17.8,9.1*
COc1ccc(CN2CCN(C(=O)COc3cccc(C)c3)CC2)c(OC)c1,-1.0,-9.6,-3.6,0.7,-11.3,4.8,.,.
CC(C)(C)n1nnnc1C1CN=C(c2ccccc2)c2cc(Cl)ccc2N1 (stereo not drawn),.,.,.,-3.2,.,1.3,.,.
CCNC(=O)C1OC(n2cnc3c(N)ncnc32)C(O)C1O (stereo not drawn),-12.5,3.5,10.1*,-0.1,15.3,-65.2,17.6,25.8*
COc1cc2c3cc1Oc1c(OC)c(OC)cc4c1[C@H](Cc1ccc(cc1)Oc1cc(ccc1O)C[C@H]3N(C)CC2)N(C)CC4,-5.1,-17.0,-0.3,7.2,17.6,9.4,.,.
CN(C)[C@@H]1C(=O)C(C(N)=O)=C(O)[C@@]2(O)C(=O)C3=C(O)c4c(O)cccc4[C@@](C)(O)C3[C@H](O)C12 (stereo partly drawn),.,14.6,14.6*!,1.4,8.6,-9.6,28.3*,9.1*
CCCCOC(=O)c1ccccc1C(=O)OCc1ccccc1,1.2,-1.1,1.3,-4.1,0.2,-17.3,.,.
COC1C(OC(=O)c2ccc(C)[nH]2)C(O)C(Oc2ccc3c(O)c(NC(=O)c4ccc(O)c(CC=C(C)C)c4)c(=O)oc3c2Cl)OC1(C)C (stereo not drawn),-4.0,-4.1,-0.4,-0.6,-4.8,-12.5,.,.
C[C@]12CCC3C(CC[C@H]4C[C@H](OC(=O)c5cccnc5)CC[C@]34C)C1CCC2=O (stereo partly drawn),-3.3,-11.9,-1.4,3.0,11.8,-0.3,.,.
CCN1C(=O)C(=Cc2ccc(C)s2)C(=O)N(CC)C1=S,-4.5,0.9,9.0*,3.7,-79.3,-20.4,79.4*,45.3*
CCOc1ccc2[nH]c(=O)c(CN(CCO)C3(c4nnnn4C4CCCCC4)CCCCC3)cc2c1,-0.7,78.5*,3.5,-0.5,-12.0,-14.5,.,.
CC12C=CC(=O)CC1CCC1C2CCC2(C)C(O)C(O)CC12 (stereo not drawn),-6.0,117.7*,2.1,-2.5,0.7,20.3,.,.
O=C(N/N=C/c1c(O)n(C2CCCCC2)c(=S)[nH]c1=O)c1ccccc1O,2.1,52.3*,0.0,-0.6,-2.5,5.1,.,.
O=c1ccc2cc3ccoc3c(O)c2o1,-0.7,-0.5,-0.8,-0.7,5.1,-19.5,.,.
CC1(C)CN2C(c3ccc(Cl)cc3)N2C1 (stereo not drawn),-2.1,-8.5,0.6,-1.2,4.3,14.6,.,.
CC(C)CN1Cc2ccccc2-n2nncc2C1,-1.0,-2.5,-0.8,-2.9,.,2.0,.,.
COC(=O)C1C(C(=O)O)C2(Cl)C(Cl)=C(Cl)C1(Cl)C2(Cl)Cl (stereo not drawn),-2.1,1.6,0.0,-2.9,-0.4,-5.0,.,.
SMILES,GalR3 antagonist,H9c2 protect,FXN GAA850 act,SMARCA2 act,Gli-Sufu block,COUP-TFII inh,GAA30 counter,FXN GAA850 conf
COC(=O)C[C@]1(C(=O)OC)CN(C#N)N(c2ccc(Cl)cc2)C12c1ccccc1-c1ccccc12,7.9,-3.7,-14.5,-9.5,37.9,102.3*,.,.
Clc1ccc(OCC#CCN2CCCC2)cc1,-9.6,-6.0,0.3,3.9,10.0,-7.5,.,.
O=c1cccc2n1CC1CC2CN(c2nc(N3CCCCC3)nc(N3CCCCC3)n2)C1 (stereo not drawn),9.0,4.3,11.1*,-4.3,16.2,5.8,32.4*,12.3*
C[C@H]1O[C@@H](OC2CC[C@]3(C=O)[C@H]4CC[C@]5(C)[C@@H](C6=CC(=O)OC6)CC[C@]5(O)[C@@H]4CC[C@]3(O)C2)CC2OC(C)(C)OC21 (stereo partly drawn),34.1*,0.1,-14.7,-7.8,12.7,75.0*,.,.
O=C(N/N=C/c1c(O)n(C2CCCCC2)c(=S)[nH]c1=O)c1ccccc1,1.3,63.5*,0.0,1.9,47.1,-39.1,.,.
CC(C)C[C@@H]1COc2cccc(N3CCN(C)CC3)c2S(=O)(=O)N1,-4.5,.,.,-3.5,.,-13.7,.,.
CC/C(=N\Nc1ccccc1)c1c(O)[nH]c(=O)[nH]c1=O,-1.6,1.1,-0.8,0.6,-2.5,-13.9,.,.
CN1C(=O)c2ccccc2NC(=O)[C@]12O[C@@H]2c1ccccc1,0.1,0.5,13.1*,-4.1,-24.9,4.0,20.1,5.1
CCC(=NC(C)c1ccccc1)c1c(O)[nH]c(=O)[nH]c1=O (stereo not drawn),0.8,-0.2,8.5*,3.4,5.7,-19.7,15.5,10.1*
O=c1[nH]cnc2nc(-c3ccc(N(CCCl)CCCl)cc3)[nH]c12,-3.6,-10.1,9.0*,5.7,-96.6,-76.5,90.8*,56.3*
